According to PubChem BioAssay:
Where a SMILES comes first, the peptide text is derived from it. The star is where a group is joined. Boc = CC(C)(C)OC(=O)*

Experiments:
[1] = tested on: Botulinum neurotoxin type F light chain protease (Clostridium botulinum); experiment: Clostridium botulinum type F light chain protease inhibitors, microsphere substrate cleavage, validation (AID 588459); settings: multiplex microsphere protease substrate cleavage assay, flow cytometry; at 10 µM; hits give high values
[2] = target: Botulinum neurotoxin type A (Clostridium botulinum) (UniProt P0DPI0); experiment: BoNT/A light chain protease inhibitors, biochemical, multiplex microsphere flow cytometry, validation set (AID 588460); settings: at 10 µM, hits give high values
Botulinum neurotoxin type A (Clostridium botulinum), sequence (P0DPI0 whole entry, looked up): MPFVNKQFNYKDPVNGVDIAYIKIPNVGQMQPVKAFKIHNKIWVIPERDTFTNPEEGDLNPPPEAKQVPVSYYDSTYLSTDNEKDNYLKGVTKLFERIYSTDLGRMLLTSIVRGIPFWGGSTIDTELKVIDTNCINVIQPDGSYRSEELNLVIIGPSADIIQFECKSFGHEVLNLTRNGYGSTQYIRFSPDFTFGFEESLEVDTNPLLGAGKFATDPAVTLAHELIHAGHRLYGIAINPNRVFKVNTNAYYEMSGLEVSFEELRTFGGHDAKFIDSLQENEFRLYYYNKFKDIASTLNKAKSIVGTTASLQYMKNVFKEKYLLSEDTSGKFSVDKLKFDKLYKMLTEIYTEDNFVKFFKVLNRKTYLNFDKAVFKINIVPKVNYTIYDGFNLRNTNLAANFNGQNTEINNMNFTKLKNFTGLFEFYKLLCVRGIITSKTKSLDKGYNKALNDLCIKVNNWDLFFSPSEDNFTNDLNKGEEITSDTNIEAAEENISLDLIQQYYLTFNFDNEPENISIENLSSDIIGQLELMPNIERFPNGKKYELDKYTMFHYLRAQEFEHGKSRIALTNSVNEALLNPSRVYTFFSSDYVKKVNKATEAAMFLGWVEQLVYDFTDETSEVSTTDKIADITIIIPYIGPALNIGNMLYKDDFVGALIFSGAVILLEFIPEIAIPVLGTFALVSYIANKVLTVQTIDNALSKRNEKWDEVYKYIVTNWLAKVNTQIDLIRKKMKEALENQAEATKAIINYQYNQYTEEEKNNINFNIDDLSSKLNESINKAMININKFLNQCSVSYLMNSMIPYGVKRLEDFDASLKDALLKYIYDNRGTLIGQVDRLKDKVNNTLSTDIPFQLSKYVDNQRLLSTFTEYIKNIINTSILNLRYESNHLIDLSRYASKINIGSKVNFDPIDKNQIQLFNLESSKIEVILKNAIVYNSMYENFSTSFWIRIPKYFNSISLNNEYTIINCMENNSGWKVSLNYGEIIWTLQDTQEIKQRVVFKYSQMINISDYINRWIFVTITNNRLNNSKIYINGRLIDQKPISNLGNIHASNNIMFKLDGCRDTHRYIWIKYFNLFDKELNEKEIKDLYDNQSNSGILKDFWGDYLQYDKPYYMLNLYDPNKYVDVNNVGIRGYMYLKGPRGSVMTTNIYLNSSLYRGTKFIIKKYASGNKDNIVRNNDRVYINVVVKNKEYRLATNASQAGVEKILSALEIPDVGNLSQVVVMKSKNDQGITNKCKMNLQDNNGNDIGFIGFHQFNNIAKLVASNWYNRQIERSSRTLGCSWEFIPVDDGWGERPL

[3] = target: Lethal factor (Bacillus anthracis) (UniProt P15917); experiment: Bacillus anthracis lethal factor inhibition, microsphere flow cytometry protease assay, validation at 10 µM (AID 588461); settings: multiplex microsphere protease cleavage assay, hits give high values
Lethal factor (Bacillus anthracis), sequence (P15917 whole entry, looked up): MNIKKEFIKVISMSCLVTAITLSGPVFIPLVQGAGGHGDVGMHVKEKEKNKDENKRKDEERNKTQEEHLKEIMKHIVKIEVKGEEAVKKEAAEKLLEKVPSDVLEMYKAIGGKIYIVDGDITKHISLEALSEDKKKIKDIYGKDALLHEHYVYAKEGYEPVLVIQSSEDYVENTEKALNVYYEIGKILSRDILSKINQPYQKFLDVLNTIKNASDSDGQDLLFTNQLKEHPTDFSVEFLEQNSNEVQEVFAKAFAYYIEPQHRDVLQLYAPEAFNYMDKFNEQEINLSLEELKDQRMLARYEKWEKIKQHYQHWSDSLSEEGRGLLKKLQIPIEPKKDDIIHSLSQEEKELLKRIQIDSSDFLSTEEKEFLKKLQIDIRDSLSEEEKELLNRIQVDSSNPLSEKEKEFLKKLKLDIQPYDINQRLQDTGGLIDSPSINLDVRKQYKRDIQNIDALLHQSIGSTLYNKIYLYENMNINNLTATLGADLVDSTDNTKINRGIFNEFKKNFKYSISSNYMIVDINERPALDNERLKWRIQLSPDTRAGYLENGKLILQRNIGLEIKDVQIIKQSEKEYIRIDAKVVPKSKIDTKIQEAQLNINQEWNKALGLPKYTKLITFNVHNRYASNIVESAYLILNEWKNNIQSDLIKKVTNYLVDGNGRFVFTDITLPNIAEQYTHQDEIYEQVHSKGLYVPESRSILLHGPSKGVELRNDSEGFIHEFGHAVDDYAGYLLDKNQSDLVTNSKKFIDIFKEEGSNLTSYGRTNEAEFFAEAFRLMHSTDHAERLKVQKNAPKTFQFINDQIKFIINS

Measured: inhibition

Cn1c(=O)[nH]c(=O)c2c1nc(Br)n2CCCO
inactive: [1] 2.3% | [2] 0.7% | [3] -5.7%

CCN1CCn2c3c(c4cc(Cl)ccc42)CCCC31 (configuration not stated)
inactive: [1] 0.6% | [2] 1.4% | [3] -8.7%

O=Cc1ccc(N2CCCCC2)cc1
inactive: [1] -0.8% | [2] -0.3% | [3] -1.6%

COc1cccc(-n2cc(CNCc3c(C(=O)N(C)C)nc4ccc(Cl)cn34)cn2)c1
inactive: [1] 1.3% | [2] -0.7% | [3] 7.5%

COC(=O)C1=C(C)NC(C)=C([N+](=O)[O-])C1c1ccccc1C(F)(F)F (configuration not stated)
inactive: [1] -0.4% | [2] -1% | [3] -11.2%

CCOC(=O)c1ccc2[nH]c(C)c(CCC(C)=O)c(=O)c2c1
inactive: [1] -0.7% | [2] 0.3% | [3] 6%

O=C(Nc1ccc(F)c([N+](=O)[O-])c1)c1ccc2c(c1)OCCO2
inactive: [1] -3.7% | [2] -2.7% | [3] -7.5%

COc1ccc(NC(=O)CC2C(=O)N(C)C(=S)N2Cc2ccncc2)cc1 (configuration not stated)
inactive: [1] -2.7% | [2] -1.6% | [3] -9.6%

CC(=O)NS(=O)(=O)c1ccc(N)cc1
inactive: [1] 0.7% | [2] 1% | [3] 4.5%

COc1ccc(-c2noc(-c3ccccc3-c3ccccc3)n2)cc1
inactive: [1] -1.9% | [2] -0.7% | [3] -1.9%

COc1ccc(Cc2noc(CN(C)CCN3CCc4ccccc4C3)n2)cc1OC
inactive: [1] -1.9% | [2] -0.3% | [3] -7.4%

COc1ccc(C(CC(=O)N2CCOCC2)C(C)C)cc1 (configuration not stated)
inactive: [1] -4.7% | [2] -1.9% | [3] -8.6%

COc1cc(NC(=O)COc2ccccc2)c(OC)cc1NC(C)=O
inactive: [1] -2.2% | [2] 1.2% | [3] -8.3%

Cc1cccc(N2CCN(C(=S)c3ccccc3)CC2)c1
inactive: [1] 3.3% | [2] -1.9% | [3] -2.9%

CCCN(CCC)S(=O)(=O)c1ccc(C(=O)O)cc1
inactive: [1] 2.8% | [2] 1.1% | [3] 0%

CC(C)CCc1noc(CN2CCC(CCN3CCCC3=O)CC2)n1
inactive: [1] 1% | [2] 0.2% | [3] 3.1%

CC(C)CC(NC(=O)C1CCCN1C(=O)OC(C)(C)C)C(=O)NCC(N)=O (stereo not drawn) (Boc-Pro-Leu-Gly-NH2; configuration not given here)
inactive: [1] 3.5% | [2] 0.3% | [3] 4.3%

CCc1cccc2c3c([nH]c12)C(CC)(CC(=O)O)OCC3 (configuration not stated)
inactive: [1] -3.9% | [2] -0.3% | [3] -0.8%

CC(=O)c1cccc2c(O)c(C3=Nc4ccccc4C3=O)[nH]c12
inactive: [1] -2.1% | [2] 0.6% | [3] 6.7%

CC(CCc1ccccc1)NCC(O)c1ccc(O)c(C(N)=O)c1 (configuration not stated)
inactive: [1] -1% | [2] -1.4% | [3] 0.1%

CCNC(=S)N1CCN(CCN2C(=O)c3cccc4cccc(c34)C2=O)CC1
inactive: [1] 5.8% | [2] 3.7% | [3] 10.2%

COc1ccc(OC)c(-n2c(Cn3c(-c4ccccn4)nc4ccccc43)n[nH]c2=S)c1
inactive: [1] -3.4% | [2] -0.4% | [3] -0.7%

O=C1CC[C@@H](CN(Cc2ccccc2)Cc2cn[nH]c2-c2cc3ccccc3o2)N1
inactive: [1] 3.7% | [2] 1.2% | [3] -0.2%

Cc1cccc(C)c1NS(=O)(=O)c1ccc(NC(=O)c2ccc(Cl)c([N+](=O)[O-])c2)cc1
inactive: [1] 2.3% | [2] -0.2% | [3] 0.9%

CN=C1c2cc3cc(OC)ccc3n2CCN1C
inactive: [1] -1.5% | [2] -0.6% | [3] -0.1%

Cc1ccccc1NC(=O)c1c(C)cc(=O)oc1C
inactive: [1] -0.8% | [2] -0.1% | [3] 1.7%

COc1ccc2oc(=O)c(-c3nc(C)cs3)cc2c1
inactive: [1] 2.9% | [2] 1.9% | [3] -0.1%

O=C(O)Cc1ccc(O)c(F)c1
inactive: [1] 2.3% | [2] -0.5% | [3] -3.6%

CN(C)CCN(Cc1cccs1)c1ccccn1
inactive: [1] 2.5% | [2] -0.3% | [3] -1.6%

O=C(CC1(O)C(=O)Nc2ccccc21)c1ccccc1O (configuration not stated)
inactive: [1] 0.6% | [2] -0.8% | [3] -1.4%

CC(C)(C)C(=O)NC(=S)Nc1sc2c(c1C(N)=O)CCC2
inactive: [1] 0.8% | [2] 0.4% | [3] -1.2%

CCN1/C(=C/C=C/C=C/c2sc3ccccc3[n+]2CC)Sc2ccccc21
inactive: [1] -1% | [2] 16.8% | [3] -36.6%

COc1ccc(C2C3=C(CC(C)(C)CC3=O)N(C)C3=C2C(=O)CC(C)(C)C3)cc1
inactive: [1] 2% | [2] 0.4% | [3] -5.6%

OCCN1CCN(CCCN2c3ccccc3Sc3ccc(C(F)(F)F)cc32)CC1
inactive: [1] -3.2% | [2] -0.1% | [3] -5.1%

O=C1c2ccccc2C2(c3ccccc3)NCCN12 (configuration not stated)
inactive: [1] -1.6% | [2] -1.3% | [3] 8.5%

Cc1cccc(N(C)C(=S)Oc2ccc3ccccc3c2)c1
inactive: [1] -0.1% | [2] -0.6% | [3] -4.3%

CCN(CC)Cc1c[nH]c2c(C(=O)OC)cccc12
inactive: [1] -0.7% | [2] 0.3% | [3] 6.7%

Cc1ccc(O)c(CCc2ccccc2)n1
inactive: [1] 1.3% | [2] 0.5% | [3] -5.5%

COc1ccc2c(C=O)cn(C)c2c1
inactive: [1] 1.9% | [2] -0.9% | [3] 2.1%

Cc1cc(=O)oc2cc(OC(C)C(=O)NCC3CCCO3)ccc12 (configuration not stated)
inactive: [1] 3% | [2] 0.9% | [3] -4.8%

O=C(CN1C(=O)/C(=C/c2cccc(Br)c2)SC1=S)Nc1cccnc1
inactive: [1] 1.8% | [2] -0.3% | [3] 4.2%

CC1(C)CC(=O)c2c(nc3ccccc3c2N)C1
inactive: [1] 1% | [2] -0.5% | [3] 7.9%

CCc1cc(-c2[nH]ncc2-c2ccc3c(c2)OCO3)c(O)cc1O
inactive: [1] -0.4% | [2] -0.4% | [3] 2.3%

O=C(Nc1ccc(C(=O)NC2CCCCC2)cc1)c1cccnc1
inactive: [1] 0.1% | [2] -1.5% | [3] -12.6%

COC(=O)c1cc(=O)c2ccc(OC)cc2o1
inactive: [1] -4.1% | [2] -0.9% | [3] 2.2%

COc1ccc(C(=O)N2c3cc4c(cc3C(C)=CC2(C)C)OCO4)cc1
inactive: [1] 3.7% | [2] 0% | [3] 4%

Fc1ccc(C(c2ccc(F)cc2)N2CCN(C/C=C/c3ccccc3)CC2)cc1
inactive: [1] -5.9% | [2] -1.8% | [3] -5.7%

C=CCOC(=O)C1=C(C)NC(=O)NC1/C=C/c1ccccc1OC (configuration not stated)
inactive: [1] 1% | [2] 0.4% | [3] -0.8%

COC(=O)C1=C(C)N(Cc2ccco2)C(=O)/C1=C\c1ccc([N+](=O)[O-])cc1
inactive: [1] 1% | [2] -0.6% | [3] -3.7%

CC(=O)[C@@]1(O)CC[C@H]2[C@@H]3C[C@H](C)C4=CC(=O)CC[C@]4(C)[C@H]3CC[C@@]21C
inactive: [1] -1.7% | [2] -2.5% | [3] -5.5%

COC(=O)c1cc(COc2ccc3ccc(=O)oc3c2)c(C)o1
inactive: [1] -0.4% | [2] -1.4% | [3] 1%

O=c1ccc2c(o1)/C(=C/C=C(Cl)Cl)CCC2
inactive: [1] -0.9% | [2] -0.6% | [3] -2%

Cc1ccc(C(=O)COC(=O)c2cnccn2)cc1[N+](=O)[O-]
inactive: [1] 2.8% | [2] -0.2% | [3] -5.2%

C#C[C@]1(O)CC[C@H]2[C@@H]3CCc4cc(O)ccc4[C@H]3CC[C@@]21C
inactive: [1] -3.8% | [2] -2.8% | [3] 6.8%

COc1ccc(C2NC(=O)c3ccccc3N2)cc1OC (configuration not stated)
inactive: [1] -2.5% | [2] -0.1% | [3] -2.9%

COc1ccc(CCN=CC2=C(O)CC(C)(C)CC2=O)cc1
inactive: [1] 1.2% | [2] -0.7% | [3] -4.5%

COC(=O)c1ccc(OCCCCN2CC(C)OC(C)C2)cc1 (configuration not stated)
inactive: [1] -4.5% | [2] 0.2% | [3] 4%

COc1ccc(CC(=O)N2CC3(C)CC2CC(C)(C)C3)cc1OC (configuration not stated)
inactive: [1] -2.6% | [2] -1.4% | [3] -0.4%

COc1ccccc1NC(=O)C12CCC(C)(C(=O)C1)C2(C)C (configuration not stated)
inactive: [1] -1% | [2] 0.8% | [3] 0.3%

CN1/C(=C\C=Nc2ccccc2)C(C)(C)c2ccccc21
inactive: [1] -1.1% | [2] 0.8% | [3] -0.6%

O=C(Nc1ccccc1C(=O)N1CCCCCC1)c1ccccc1Cl
inactive: [1] -2.3% | [2] 0% | [3] -1.1%

O=C(O)C1Sc2[nH]c(=O)sc2C2c3ccc(O)cc3OC(=O)C12 (configuration not stated)
inactive: [1] -6.1% | [2] -1% | [3] -16.5%

CN(C)C(=O)C12CCC(C)(c3nc4ccccc4nc31)C2(C)C (configuration not stated)
inactive: [1] -1.3% | [2] -1.5% | [3] 1.8%

COc1ccc(-c2csc(-c3cccnc3)n2)cc1C
inactive: [1] -2% | [2] -1.6% | [3] -5.1%
